Experimental data reported in ChEMBL document CHEMBL1961873, “Compounds: GSK PKIS; Assays: Nanosyn kinase panel” (2012).

How the values were obtained:
[1] = biological target: Tyrosine-protein kinase receptor UFO (Homo sapiens) (UniProt P30530); details: at 1 µM
[2] = biological target: Tyrosine-protein kinase Blk (Homo sapiens) (UniProt P51451); details: at 0.1 µM
[3] = biological target: Tyrosine-protein kinase Blk (Homo sapiens) (UniProt P51451); details: at 1 µM
[4] = biological target: T1, Cytoplasmic tyrosine-protein kinase BMX (Homo sapiens) (UniProt P51813); details: at 0.1 µM
T1 sequence (whole entry): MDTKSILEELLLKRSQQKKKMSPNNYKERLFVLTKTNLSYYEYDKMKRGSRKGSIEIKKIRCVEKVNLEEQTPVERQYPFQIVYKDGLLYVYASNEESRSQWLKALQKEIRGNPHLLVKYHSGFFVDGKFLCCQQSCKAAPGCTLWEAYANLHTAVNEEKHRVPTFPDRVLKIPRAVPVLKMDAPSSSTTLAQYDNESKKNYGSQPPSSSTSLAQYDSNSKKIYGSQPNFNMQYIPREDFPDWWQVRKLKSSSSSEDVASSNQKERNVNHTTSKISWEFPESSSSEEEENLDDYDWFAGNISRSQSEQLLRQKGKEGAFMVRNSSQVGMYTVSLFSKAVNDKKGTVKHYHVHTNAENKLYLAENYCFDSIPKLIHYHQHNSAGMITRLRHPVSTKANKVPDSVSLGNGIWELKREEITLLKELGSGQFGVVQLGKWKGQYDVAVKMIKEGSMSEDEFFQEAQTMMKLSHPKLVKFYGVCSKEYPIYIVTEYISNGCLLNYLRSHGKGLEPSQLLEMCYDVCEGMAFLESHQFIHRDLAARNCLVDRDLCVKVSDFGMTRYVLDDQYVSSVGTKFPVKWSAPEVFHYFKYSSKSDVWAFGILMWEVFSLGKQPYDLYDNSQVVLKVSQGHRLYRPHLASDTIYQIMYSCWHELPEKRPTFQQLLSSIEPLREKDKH

[5] = biological target: T1, Cytoplasmic tyrosine-protein kinase BMX (Homo sapiens); details: at 1 µM
[6] = biological target: Protein-tyrosine kinase 6 (Homo sapiens) (UniProt Q13882); details: at 0.1 µM
[7] = biological target: Protein-tyrosine kinase 6 (Homo sapiens) (UniProt Q13882); details: at 1 µM
[8] = biological target: Tyrosine-protein kinase BTK (Homo sapiens) (UniProt Q06187); details: at 0.1 µM
[9] = biological target: Tyrosine-protein kinase BTK (Homo sapiens) (UniProt Q06187); details: at 1 µM
[10] = biological target: Tyrosine-protein kinase CSK (Homo sapiens) (UniProt P41240); details: at 0.1 µM;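 also: value given is the averaged percent inhibition of CSK kinase activity, from the GSK PKIS kinase inhibitor set screening panel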
Tyrosine-protein kinase CSK (Homo sapiens), sequence (P41240 2-450 limits assumed): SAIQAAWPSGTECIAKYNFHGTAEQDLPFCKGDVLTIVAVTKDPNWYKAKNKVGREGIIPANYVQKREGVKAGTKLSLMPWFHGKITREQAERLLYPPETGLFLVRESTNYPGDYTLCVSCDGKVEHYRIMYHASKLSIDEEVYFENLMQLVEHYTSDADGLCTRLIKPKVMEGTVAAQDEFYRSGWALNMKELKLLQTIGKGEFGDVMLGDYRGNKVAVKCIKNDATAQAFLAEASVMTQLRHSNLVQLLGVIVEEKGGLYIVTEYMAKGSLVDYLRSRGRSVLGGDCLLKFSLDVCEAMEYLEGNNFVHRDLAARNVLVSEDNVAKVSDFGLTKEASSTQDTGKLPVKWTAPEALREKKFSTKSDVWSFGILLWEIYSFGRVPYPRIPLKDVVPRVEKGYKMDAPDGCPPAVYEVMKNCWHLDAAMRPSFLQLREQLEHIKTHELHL

Protein-tyrosine kinase 6 (Homo sapiens), sequence (Q13882 whole entry, looked up): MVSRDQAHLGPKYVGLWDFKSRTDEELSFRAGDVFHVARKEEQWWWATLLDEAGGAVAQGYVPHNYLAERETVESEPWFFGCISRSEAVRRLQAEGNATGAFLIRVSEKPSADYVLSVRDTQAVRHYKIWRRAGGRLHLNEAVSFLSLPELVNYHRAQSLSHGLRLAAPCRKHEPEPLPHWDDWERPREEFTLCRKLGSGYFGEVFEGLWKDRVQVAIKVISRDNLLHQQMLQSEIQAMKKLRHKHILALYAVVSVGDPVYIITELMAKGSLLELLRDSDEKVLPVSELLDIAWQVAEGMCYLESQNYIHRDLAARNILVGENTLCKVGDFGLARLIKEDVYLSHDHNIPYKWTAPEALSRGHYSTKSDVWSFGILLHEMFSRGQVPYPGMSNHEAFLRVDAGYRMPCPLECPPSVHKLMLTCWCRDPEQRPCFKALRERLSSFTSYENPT
Tyrosine-protein kinase receptor UFO (Homo sapiens), sequence (P30530 whole entry): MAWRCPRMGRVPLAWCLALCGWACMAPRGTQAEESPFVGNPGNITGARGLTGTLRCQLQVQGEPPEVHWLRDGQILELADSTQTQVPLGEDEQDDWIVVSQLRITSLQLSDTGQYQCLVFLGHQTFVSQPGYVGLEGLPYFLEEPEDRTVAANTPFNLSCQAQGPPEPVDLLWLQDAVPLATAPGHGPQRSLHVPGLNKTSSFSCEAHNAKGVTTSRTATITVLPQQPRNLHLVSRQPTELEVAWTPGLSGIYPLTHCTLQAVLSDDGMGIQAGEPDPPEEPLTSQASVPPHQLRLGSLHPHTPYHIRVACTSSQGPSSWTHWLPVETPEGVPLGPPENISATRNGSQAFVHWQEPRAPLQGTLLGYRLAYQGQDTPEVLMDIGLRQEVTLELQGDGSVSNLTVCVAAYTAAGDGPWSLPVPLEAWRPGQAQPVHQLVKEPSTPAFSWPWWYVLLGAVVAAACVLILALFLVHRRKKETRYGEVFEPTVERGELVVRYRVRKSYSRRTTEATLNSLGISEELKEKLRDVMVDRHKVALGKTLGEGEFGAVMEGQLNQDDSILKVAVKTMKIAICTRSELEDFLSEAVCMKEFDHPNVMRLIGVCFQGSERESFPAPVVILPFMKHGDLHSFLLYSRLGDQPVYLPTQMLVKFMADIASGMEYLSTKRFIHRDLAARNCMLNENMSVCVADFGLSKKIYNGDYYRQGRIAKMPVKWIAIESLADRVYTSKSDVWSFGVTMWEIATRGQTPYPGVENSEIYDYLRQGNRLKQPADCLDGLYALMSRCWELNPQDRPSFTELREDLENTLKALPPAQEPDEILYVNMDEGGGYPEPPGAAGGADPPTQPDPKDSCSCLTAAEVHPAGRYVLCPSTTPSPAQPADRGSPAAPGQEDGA
Tyrosine-protein kinase BTK (Homo sapiens), sequence (Q06187 whole entry): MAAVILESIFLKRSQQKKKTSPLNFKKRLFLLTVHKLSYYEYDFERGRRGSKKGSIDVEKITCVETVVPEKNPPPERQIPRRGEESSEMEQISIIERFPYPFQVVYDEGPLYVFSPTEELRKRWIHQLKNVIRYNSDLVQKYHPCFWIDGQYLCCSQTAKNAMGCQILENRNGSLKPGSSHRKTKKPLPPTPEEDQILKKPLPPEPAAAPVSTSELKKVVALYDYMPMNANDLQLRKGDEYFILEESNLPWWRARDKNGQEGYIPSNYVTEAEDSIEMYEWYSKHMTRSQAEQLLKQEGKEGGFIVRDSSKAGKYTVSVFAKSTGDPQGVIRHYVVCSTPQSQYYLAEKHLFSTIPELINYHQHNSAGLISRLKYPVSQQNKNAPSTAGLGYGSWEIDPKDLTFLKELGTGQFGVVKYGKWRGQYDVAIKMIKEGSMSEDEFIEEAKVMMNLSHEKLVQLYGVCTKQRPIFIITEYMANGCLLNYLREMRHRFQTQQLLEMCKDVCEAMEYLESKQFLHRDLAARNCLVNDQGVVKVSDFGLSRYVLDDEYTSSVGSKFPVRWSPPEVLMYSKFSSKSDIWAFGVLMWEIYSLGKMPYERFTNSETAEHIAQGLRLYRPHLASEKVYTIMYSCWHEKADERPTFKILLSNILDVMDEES
Tyrosine-protein kinase Blk (Homo sapiens), sequence (P51451 2-505 limits assumed): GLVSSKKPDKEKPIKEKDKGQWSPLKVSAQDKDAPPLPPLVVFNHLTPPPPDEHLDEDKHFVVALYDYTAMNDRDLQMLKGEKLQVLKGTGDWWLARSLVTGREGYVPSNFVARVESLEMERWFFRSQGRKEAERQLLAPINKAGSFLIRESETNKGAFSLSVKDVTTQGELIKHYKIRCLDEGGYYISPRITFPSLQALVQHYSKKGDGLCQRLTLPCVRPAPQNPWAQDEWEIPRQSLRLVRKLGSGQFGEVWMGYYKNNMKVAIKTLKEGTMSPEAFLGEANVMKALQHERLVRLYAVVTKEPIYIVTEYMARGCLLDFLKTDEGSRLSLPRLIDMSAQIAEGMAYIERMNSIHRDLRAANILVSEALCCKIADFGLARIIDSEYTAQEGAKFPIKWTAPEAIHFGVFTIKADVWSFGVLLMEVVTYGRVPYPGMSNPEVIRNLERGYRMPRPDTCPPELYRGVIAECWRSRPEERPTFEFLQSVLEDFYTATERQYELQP

Work on `COc1cc(Nc2nccc(Nc3ccc4c(C)n[nH]c4c3)n2)cc(OC)c1OC` yielded an inhibition [1] of 1.16%, an inhibition [2] of 12.7% and an inhibition [3] of 69.3%. For the same compound, the inhibition [4] was 17.5%, the inhibition [5] was 64.8% and the inhibition [6] was 11.1%. It also gave an inhibition [7] of 55.4%, an inhibition [8] of 7.82% and an inhibition [9] of 34.9%. For the same compound, the inhibition [10] was 21%.
`CS(=O)(=O)CCNCc1ccc(-c2ccc3ncnc(Nc4ccc(OCc5ccccc5)c(C(F)(F)F)c4)c3c2)o1` showed an inhibition [1] of -6.09%, an inhibition [2] of 3.53% and an inhibition [3] of 4.36%. The inhibition [4] was 2.52%, the inhibition [5] was 1.86% and the inhibition [6] was 3.06%. The inhibition [7] was 3.52%, the inhibition [8] was 1.47% and the inhibition [9] was 1.16%. For the same compound, the inhibition [10] was 0.54%.
Compound `COc1ccc(-c2oc3ncnc(N)c3c2-c2ccc(NC(=O)Nc3cc(C(F)(F)F)ccc3F)cc2)cc1` has an inhibition [1] of 82.1%, an inhibition [2] of 5.14% and an inhibition [3] of 41.2%. For the same compound, the inhibition [4] was 8.1%, the inhibition [5] was 59.5% and the inhibition [6] was 3.11%. The inhibition [7] was 25.4%, the inhibition [8] was 1.43% and the inhibition [9] was 13.3%. It also gave an inhibition [10] of 10.9%.
Work on `CCn1c(-c2nonc2N)nc2c(C#CC(C)(C)O)ncc(OC3CCNCC3)c21` yielded an inhibition [1] of -4.23%, an inhibition [2] of 2.38% and an inhibition [3] of 3.31%. For the same compound, the inhibition [4] was 3.84%, the inhibition [5] was 7.52% and the inhibition [6] was 1.28%. It also gave an inhibition [7] of 1.62%, an inhibition [8] of 0.17% and an inhibition [9] of 0.56%. It also gave an inhibition [10] of 3.49%.
In the case of `COC(=O)Nc1nc2ccc(Oc3ccc(NC(=O)Nc4cccc(Cl)c4)cc3)cc2[nH]1`, the inhibition [1] was 6.96%, the inhibition [2] was 0.1% and the inhibition [3] was 1.79%. For the same compound, the inhibition [4] was 1.98%, the inhibition [5] was 1.28% and the inhibition [6] was 0.55%. For the same compound, the inhibition [7] was -0.38%, the inhibition [8] was 0.06% and the inhibition [9] was -0.37%. The inhibition [10] was 1.23%.
Work on `Clc1ccc(-c2nn3ncccc3c2-c2ccnc(Nc3ccccc3)n2)cc1` yielded an inhibition [1] of -0.77%, an inhibition [2] of 3.97% and an inhibition [3] of 15%. It also gave an inhibition [4] of -0.61%, an inhibition [5] of 13.9% and an inhibition [6] of 7.5%. For the same compound, the inhibition [7] was 40.2%, the inhibition [8] was 0.8% and the inhibition [9] was 2.63%. It also gave an inhibition [10] of 0.47%.
`CN1CCC(n2cnc(-c3ccc(F)cc3)c2-c2ccnc(Nc3ccccc3)n2)CC1` showed an inhibition [1] of -1.45%, an inhibition [2] of 2.74% and an inhibition [3] of 7.18%. It also gave an inhibition [4] of 6.66%, an inhibition [5] of 5.4% and an inhibition [6] of 2.56%. It also gave an inhibition [7] of 13.2%, an inhibition [8] of -0.86% and an inhibition [9] of 1.25%. The inhibition [10] was 5.97%.
`CS(=O)(=O)CCNCc1coc(-c2ccc3ncnc(Nc4ccc(OCc5ccccc5)cc4)c3c2)c1` showed an inhibition [1] of 0.06%, an inhibition [2] of 2.9% and an inhibition [3] of 11.5%. For the same compound, the inhibition [4] was 4.64%, the inhibition [5] was 6.49% and the inhibition [6] was -1.1%. The inhibition [7] was 10.9%, the inhibition [8] was -0.04% and the inhibition [9] was 2.66%. For the same compound, the inhibition [10] was 0.42%.
